Data published in PubChem BioAssay (Tox21).
Records with an inconclusive call do not appear. Active and inactive are the calls of the source. Unless noted, calls follow the shape of the full dose curve.

Columns and labels:
[1] = qHTS assay to identify small molecule antagonists of the vitamin D receptor (VDR) signaling pathway - cell viability counter screen (AID 743225; active = well fitted curve in the direction sought with a large enough effect in the repeat runs; an effect the other way counts as inactive or inconclusive; also: % is scaled to controls: 0 for no effect and ±100 for the full control effect; nearly all actives have a fitted effect of over 50% in size)
How it was run: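 Cells (VDR-UAS-bla HEK 293T) are plated, rested 4 h at 37C, dosed with compound and 3 nM final 1-alpha,25-dihydroxy vitamin D3, and incubated 16 h. Viability is taken from CellTiter-Glo luminescence in the reporter wells.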

[2] = qHTS assay to identify small molecule agonists of the NFkB signaling pathway (AID 1159509; active = well fitted curve in the direction sought with a large enough effect in the signal ratio in the repeat runs, not every such curve was filed as active; the % refers to the signal ratio; also: series mostly up to about 61 µM; % is scaled to controls: 0 for no effect and ±100 for the full control effect)
How it was run: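 NFkB-bla ME-180 cells carry a beta-lactamase reporter under an NF-kB response element. They were plated overnight, then exposed to compounds for 5 h at 37 C. Read-out is LiveBLAzer FRET after 1.5 hr at room temperature (405 nm excitation; 460/530 nm emission).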

[3] = qHTS assay to identify small molecule agonists of the NFkB signaling pathway - cell viability counter screen (AID 1159515); also: series mostly up to about 61 µM; % is scaled to controls: 0 for no effect and ±100 for the full control effect; nearly all actives have a fitted effect of over 55% in size
How it was run: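 Luminescence from CellTiter-Glo (30 min, room temperature) gives viability, measured in the same wells as the beta-lactamase reporter read. Cells were NFkB-bla ME-180, 2,000 per well, treated 5 hr with compounds.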

[4] = qHTS assay to identify small molecule agonists of the endoplasmic reticulum stress response signaling pathway (AID 1159516; active = well fitted activation curve with a large enough effect in the signal ratio in the repeat runs, not every such curve was filed as active; the % refers to the signal ratio; also: % is scaled to controls: 0 for no effect and ±100 for the full control effect)
How it was run: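 Read-out is beta-lactamase cleavage of a FRET substrate (405 nm excitation; 460 and 530 nm emissions) in ESRE-bla HeLa cells after a 5 hr compound exposure at 37 C. Substrate incubation ran 2 hr at room temperature.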

[5] = qHTS assay to identify small molecule agonists of the endoplasmic reticulum stress response signaling pathway - cell viability counter screen (AID 1159517);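 also: HeLa cells carrying an ER stress response element beta-lactamase reporter; series mostly up to about 61 µM; % is scaled to controls: 0 for no effect and ±100 for the full control effect; nearly all actives have a fitted effect of over 50% in size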
How it was run: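 ESRE-bla HeLa cells, 1,500 per well, seeded overnight then treated with compounds for 5 hr at 37 C. After the beta-lactamase read, viability in the same wells is measured by CellTiter-Glo luminescence after 30 min at room temperature.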

[6] = qHTS assay to identify small molecule antagonists of the retinoid-related orphan receptor gamma (ROR-gamma) signaling pathway - cell viability counter screen (AID 1159520; active = well fitted curve in the direction sought with a large enough effect in the repeat runs; an effect the other way counts as inactive or inconclusive; also: % is scaled to controls: 0 for no effect and ±100 for the full control effect; nearly all actives have a fitted effect of over 50% in size)
How it was run: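 Tet-on ROR gamma CHO cells were given compounds for 2 hr, then doxycycline hyclate at 1 uM final, and incubated 16 hr at 37 C. Viability was measured as ATP content by CellTiter-Glo luminescence.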

[7] = target: Nuclear receptor ROR-gamma (Homo sapiens) (UniProt P51449); experiment: qHTS assay to identify small molecule antagonists of the retinoid-related orphan receptor gamma (ROR-gamma) signaling pathway (AID 1159521; active = well fitted curve in the direction sought with a large enough effect in the repeat runs; an effect the other way counts as inactive or inconclusive;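 also: CHO cells with doxycycline inducible ROR-gamma driving an RORE luciferase reporter; top concentration of the series differs between compounds; % is scaled to controls: 0 for no effect and ±100 for the full control effect; nearly all actives have a fitted effect of over 50% in size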)
How it was run: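 RORγ antagonism is scored from reduced reporter luminescence in Tet-on CHO cells. Induction used 1 uM final doxycycline hyclate for 16 h at 37 C, following a 2 h compound exposure.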

[8] = qHTS assay to identify small molecule agonists of the AP-1 signaling pathway - cell viability counter screen (AID 1159525); also: nearly all actives have a fitted effect of over 55% in size
How it was run: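 AP-1-bla ME-180 cells in Opti-MEM with 0.5% dialyzed FBS, compound exposure 5 h at 37 C in 15-point titration. Viability read in the same wells as ATP content by CellTiter-Glo luminescence, normalised to tetra-n-octylammonium bromide and DMSO controls.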

[9] = qHTS assay to identify small molecule agonists of the AP-1 signaling pathway (AID 1159526); also: % is scaled to controls: 0 for no effect and ±100 for the full control effect
[10] = target: Retinoic acid receptor RXR-alpha (Homo sapiens) (UniProt P19793); experiment: qHTS assay to identify small molecule agonists of the RXR signaling pathway (AID 1159527); also: % is scaled to controls: 0 for no effect and ±100 for the full control effect; nearly all actives have a fitted effect of over 35% in size
How it was run: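 qHTS of the Tox21 10K library in GeneBLAzer RXR-alpha HEK 293T cells carrying a beta-lactamase reporter […]; 16 hr treatment, 9-cis retinoic acid as agonist control, FRET read-out.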

Sequence of Retinoic acid receptor RXR-alpha (Homo sapiens) (P19793 whole entry, looked up): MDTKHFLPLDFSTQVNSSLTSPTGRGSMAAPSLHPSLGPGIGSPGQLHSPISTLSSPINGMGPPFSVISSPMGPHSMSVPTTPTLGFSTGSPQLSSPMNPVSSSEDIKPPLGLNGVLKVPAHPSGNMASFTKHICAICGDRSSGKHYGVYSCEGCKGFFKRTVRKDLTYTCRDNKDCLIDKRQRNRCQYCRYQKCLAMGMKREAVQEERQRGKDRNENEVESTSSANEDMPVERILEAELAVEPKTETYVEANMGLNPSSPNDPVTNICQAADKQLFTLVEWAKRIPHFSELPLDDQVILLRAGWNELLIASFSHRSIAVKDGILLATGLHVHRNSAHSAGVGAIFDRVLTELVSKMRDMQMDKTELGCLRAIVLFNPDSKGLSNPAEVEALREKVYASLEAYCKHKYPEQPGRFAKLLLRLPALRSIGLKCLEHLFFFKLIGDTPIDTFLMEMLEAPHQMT

CCCCC1CCCCC(=O)O1 (stereo not drawn)
inactive: outcome [1] | outcome [2] | outcome [3] | outcome [4] | outcome [5] | Potency [6] | Potency [7] | outcome [8] | Potency [9]

O=C(O)c1cccc(C(=O)O)n1
inactive: outcome [1] | outcome [2] | outcome [3] | outcome [4] | outcome [5] | Potency [6] | Potency [7] | outcome [8] | Potency [9]

CNC(=O)c1c(I)c(NC(=O)CCCCC(=O)Nc2c(I)c(C(=O)O)c(I)c(C(=O)NC)c2I)c(I)c(C(=O)O)c1I
inactive: outcome [1] | outcome [2] | outcome [3] | outcome [4] | outcome [5] | Potency [6] | Potency [7] | outcome [8] | Potency [9]

Cn1ccc2cc3c(cc21)CCN3C(=O)Nc1cccnc1
inactive: outcome [1] | outcome [2] | outcome [3] | outcome [4] | outcome [5] | activity, negative = cytotoxicity [6] -0.672% [at 19 µM] | activity change, negative = inhibition [7] 207% [at 19 µM] | viability change, negative = cytotoxic [8] 0.227% [at 15.8 µM] | activation [9] -5.75% [at 15.8 µM]

CC(C)COC(=O)C(C)C
inactive: outcome [1] | outcome [2] | outcome [3] | outcome [4] | outcome [5] | Potency [6] | Potency [7] | outcome [8] | Potency [9]

O=C1CC2(CCCC2)CC(=O)N1
inactive: outcome [1] | outcome [2] | outcome [3] | outcome [4] | outcome [5] | Potency [6] | Potency [7] | outcome [8] | Potency [9]

COc1ccc2cc(C=O)ccc2c1
inactive: outcome [1] | outcome [2] | outcome [3] | outcome [4] | outcome [5] | Potency [6] | Potency [7] | outcome [8] | Potency [9]

CC(C)(C)N(CCO)CCO
inactive: outcome [1] | outcome [2] | outcome [3] | outcome [4] | outcome [5] | Potency [6] | Potency [7] | outcome [8] | Potency [9]

CSc1nc(NC2CC2)nc(NC(C)(C)C)n1
inactive: outcome [1] | outcome [2] | outcome [3] | outcome [4] | outcome [5] | Potency [6] | Potency [7] | outcome [8] | Potency [9] | Potency [10]

CC(C)(C)CC(C)(C)N
inactive: outcome [1] | outcome [2] | outcome [3] | outcome [4] | outcome [5] | Potency [6] | Potency [7] | outcome [8] | Potency [9]

Cc1ncc(CSSCc2cnc(C)c(O)c2CO)c(CO)c1O
inactive: outcome [1] | outcome [2] | outcome [3] | outcome [4] | outcome [5] | Potency [6] | Potency [7] | outcome [8] | Potency [9] | Potency [10]

CCCCCCC(=O)OCC
inactive: outcome [1] | outcome [2] | outcome [3] | outcome [4] | outcome [5] | Potency [6] | Potency [7] | outcome [8] | Potency [9]

O=S(=O)(O)c1ccccc1O
inactive: outcome [1] | outcome [2] | outcome [3] | outcome [4] | outcome [5] | Potency [6] | Potency [7] | outcome [8] | Potency [9]

CN(C)C(=O)Nc1ccccc1
inactive: outcome [1] | outcome [2] | outcome [3] | outcome [4] | outcome [5] | Potency [7] | outcome [8] | Potency [9]

Oc1ccc2c(c1)OC[C@@H](N1CCC(O)(c3ccc(F)cc3)CC1)[C@H]2O
inactive: outcome [1] | outcome [2] | outcome [3] | outcome [4] | outcome [5] | Potency [7] | outcome [8] | Potency [9]

C=C(C)C(=O)OCCCCCCCCCCCCCCCCCC
inactive: outcome [1] | outcome [2] | outcome [3] | outcome [4] | outcome [5] | activity change, negative = inhibition [7] 0.457% [at 19 µM] | viability change, negative = cytotoxic [8] 1.55% [at 15.8 µM] | activation [9] 0.371% [at 15.8 µM]

CCN(CC)S(=O)(=O)c1ccc(C(=O)O)cc1
inactive: outcome [1] | outcome [2] | outcome [3] | outcome [4] | outcome [5] | Potency [7] | outcome [8] | Potency [9]

CCCCNc1ccccc1
inactive: outcome [2] | outcome [3] | outcome [4] | outcome [5] | Potency [7] | Potency [9]

C=C[Si](OC)(OC)OC
inactive: outcome [1] | outcome [2] | outcome [3] | outcome [4] | outcome [5] | Potency [7] | outcome [8] | Potency [9] | Potency [10]

CC(C)=CCC/C(C)=C/C(=O)O
inactive: outcome [2] | outcome [4] | outcome [5] | Potency [6] | Potency [7] | outcome [8] | Potency [9]
